Assay results from the supplement of paper PMC10849652.
The full data set covers some 8,800 targets. This sample favours those with a hit. About 0.5% of all pairs of compound and target were hits. Unmarked numbers belong to inactive results.

compound: NC1(c2ccc(-c3nc4ccn5c(=O)[nH]nc5c4cc3-c3ccccc3)cc2)CCC1; experiment: log2 fold change, soluble protein after heating vs DMSO (PISA); higher = thermal stabilisation; K562 lysate, 10 uM; active = over 0.2 and 3.5 SD of the protein, either way, in both replicates (recomputed)
Outline: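 A 30 min treatment with 10 μM compound was applied to crude K562 extract at 1 mg/mL protein in PBS pH 7.4 with 1 mM MgCl2. Heating for 3 min spanned 48°C-58°C, after which aliquots were pooled, adjusted to 0.5% NP-40 at 4°C and spun at 21,000xg for 90 min. TMTpro 16plex LC-MS/MS of the supernatant, with channel sums equalised, gave values recorded as log-two fold change in thermal stability against solvent controls, from duplicates.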

Chain of UniProt P50570 (P50570 whole entry, looked up): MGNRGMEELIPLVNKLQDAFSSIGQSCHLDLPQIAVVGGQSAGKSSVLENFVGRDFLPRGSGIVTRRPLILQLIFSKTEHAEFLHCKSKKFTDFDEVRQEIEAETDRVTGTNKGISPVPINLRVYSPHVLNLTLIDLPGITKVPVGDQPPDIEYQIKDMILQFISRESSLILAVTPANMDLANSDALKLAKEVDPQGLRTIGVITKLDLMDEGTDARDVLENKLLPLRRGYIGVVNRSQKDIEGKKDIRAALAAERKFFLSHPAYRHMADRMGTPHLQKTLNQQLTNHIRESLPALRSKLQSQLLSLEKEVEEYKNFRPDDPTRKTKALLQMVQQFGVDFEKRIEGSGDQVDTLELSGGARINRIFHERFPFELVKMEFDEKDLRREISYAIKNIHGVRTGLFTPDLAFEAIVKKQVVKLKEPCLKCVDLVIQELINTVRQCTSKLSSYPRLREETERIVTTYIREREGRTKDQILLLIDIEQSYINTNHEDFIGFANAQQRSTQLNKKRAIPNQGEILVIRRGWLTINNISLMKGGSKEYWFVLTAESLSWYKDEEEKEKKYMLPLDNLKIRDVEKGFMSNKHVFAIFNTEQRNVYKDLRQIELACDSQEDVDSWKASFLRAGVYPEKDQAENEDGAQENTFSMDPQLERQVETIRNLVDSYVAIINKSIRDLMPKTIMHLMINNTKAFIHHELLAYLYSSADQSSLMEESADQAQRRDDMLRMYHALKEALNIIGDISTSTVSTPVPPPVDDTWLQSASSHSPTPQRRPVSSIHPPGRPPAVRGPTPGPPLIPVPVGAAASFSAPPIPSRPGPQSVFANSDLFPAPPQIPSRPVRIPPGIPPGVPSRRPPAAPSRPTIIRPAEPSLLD
Chain of UniProt Q9UP83 (Q9UP83 whole entry, looked up): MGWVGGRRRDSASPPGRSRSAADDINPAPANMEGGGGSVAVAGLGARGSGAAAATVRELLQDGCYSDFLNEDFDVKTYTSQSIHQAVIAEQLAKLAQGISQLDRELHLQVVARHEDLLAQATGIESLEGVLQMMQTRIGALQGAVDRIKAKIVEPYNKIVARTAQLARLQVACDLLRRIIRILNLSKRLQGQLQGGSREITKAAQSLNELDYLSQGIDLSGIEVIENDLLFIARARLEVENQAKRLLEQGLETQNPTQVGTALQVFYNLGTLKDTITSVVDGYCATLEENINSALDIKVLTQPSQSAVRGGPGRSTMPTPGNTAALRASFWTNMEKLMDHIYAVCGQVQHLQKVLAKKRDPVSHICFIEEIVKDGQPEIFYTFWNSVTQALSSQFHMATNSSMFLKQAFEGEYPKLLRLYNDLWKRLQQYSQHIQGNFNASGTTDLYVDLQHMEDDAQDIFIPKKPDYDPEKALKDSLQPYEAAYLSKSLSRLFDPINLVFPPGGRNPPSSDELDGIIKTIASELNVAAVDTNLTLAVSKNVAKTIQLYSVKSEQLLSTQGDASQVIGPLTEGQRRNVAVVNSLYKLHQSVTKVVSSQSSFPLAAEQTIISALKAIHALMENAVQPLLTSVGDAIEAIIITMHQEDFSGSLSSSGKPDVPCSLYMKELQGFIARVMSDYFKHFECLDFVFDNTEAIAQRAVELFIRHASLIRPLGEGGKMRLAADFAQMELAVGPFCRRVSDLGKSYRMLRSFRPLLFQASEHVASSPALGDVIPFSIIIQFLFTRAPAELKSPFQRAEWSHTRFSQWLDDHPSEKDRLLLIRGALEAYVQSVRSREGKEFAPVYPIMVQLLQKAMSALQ
Chain of UniProt Q96KA5 (Q96KA5 whole entry, looked up): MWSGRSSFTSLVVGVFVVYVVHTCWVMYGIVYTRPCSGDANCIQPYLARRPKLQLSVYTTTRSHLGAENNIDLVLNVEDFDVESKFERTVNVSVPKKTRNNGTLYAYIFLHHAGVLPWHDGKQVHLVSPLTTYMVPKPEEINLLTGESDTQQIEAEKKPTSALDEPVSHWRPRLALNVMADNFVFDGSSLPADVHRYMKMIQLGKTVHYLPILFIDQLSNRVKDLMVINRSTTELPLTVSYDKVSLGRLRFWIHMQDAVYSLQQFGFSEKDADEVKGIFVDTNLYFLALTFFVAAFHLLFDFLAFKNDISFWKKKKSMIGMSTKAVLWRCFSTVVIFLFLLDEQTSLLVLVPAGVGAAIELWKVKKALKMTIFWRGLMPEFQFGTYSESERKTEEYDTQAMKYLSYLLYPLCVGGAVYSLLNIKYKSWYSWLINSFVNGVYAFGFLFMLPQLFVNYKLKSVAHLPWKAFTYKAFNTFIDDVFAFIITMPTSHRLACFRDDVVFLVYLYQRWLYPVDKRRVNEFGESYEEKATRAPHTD
Chain of UniProt Q7Z401 (Q7Z401 whole entry, looked up): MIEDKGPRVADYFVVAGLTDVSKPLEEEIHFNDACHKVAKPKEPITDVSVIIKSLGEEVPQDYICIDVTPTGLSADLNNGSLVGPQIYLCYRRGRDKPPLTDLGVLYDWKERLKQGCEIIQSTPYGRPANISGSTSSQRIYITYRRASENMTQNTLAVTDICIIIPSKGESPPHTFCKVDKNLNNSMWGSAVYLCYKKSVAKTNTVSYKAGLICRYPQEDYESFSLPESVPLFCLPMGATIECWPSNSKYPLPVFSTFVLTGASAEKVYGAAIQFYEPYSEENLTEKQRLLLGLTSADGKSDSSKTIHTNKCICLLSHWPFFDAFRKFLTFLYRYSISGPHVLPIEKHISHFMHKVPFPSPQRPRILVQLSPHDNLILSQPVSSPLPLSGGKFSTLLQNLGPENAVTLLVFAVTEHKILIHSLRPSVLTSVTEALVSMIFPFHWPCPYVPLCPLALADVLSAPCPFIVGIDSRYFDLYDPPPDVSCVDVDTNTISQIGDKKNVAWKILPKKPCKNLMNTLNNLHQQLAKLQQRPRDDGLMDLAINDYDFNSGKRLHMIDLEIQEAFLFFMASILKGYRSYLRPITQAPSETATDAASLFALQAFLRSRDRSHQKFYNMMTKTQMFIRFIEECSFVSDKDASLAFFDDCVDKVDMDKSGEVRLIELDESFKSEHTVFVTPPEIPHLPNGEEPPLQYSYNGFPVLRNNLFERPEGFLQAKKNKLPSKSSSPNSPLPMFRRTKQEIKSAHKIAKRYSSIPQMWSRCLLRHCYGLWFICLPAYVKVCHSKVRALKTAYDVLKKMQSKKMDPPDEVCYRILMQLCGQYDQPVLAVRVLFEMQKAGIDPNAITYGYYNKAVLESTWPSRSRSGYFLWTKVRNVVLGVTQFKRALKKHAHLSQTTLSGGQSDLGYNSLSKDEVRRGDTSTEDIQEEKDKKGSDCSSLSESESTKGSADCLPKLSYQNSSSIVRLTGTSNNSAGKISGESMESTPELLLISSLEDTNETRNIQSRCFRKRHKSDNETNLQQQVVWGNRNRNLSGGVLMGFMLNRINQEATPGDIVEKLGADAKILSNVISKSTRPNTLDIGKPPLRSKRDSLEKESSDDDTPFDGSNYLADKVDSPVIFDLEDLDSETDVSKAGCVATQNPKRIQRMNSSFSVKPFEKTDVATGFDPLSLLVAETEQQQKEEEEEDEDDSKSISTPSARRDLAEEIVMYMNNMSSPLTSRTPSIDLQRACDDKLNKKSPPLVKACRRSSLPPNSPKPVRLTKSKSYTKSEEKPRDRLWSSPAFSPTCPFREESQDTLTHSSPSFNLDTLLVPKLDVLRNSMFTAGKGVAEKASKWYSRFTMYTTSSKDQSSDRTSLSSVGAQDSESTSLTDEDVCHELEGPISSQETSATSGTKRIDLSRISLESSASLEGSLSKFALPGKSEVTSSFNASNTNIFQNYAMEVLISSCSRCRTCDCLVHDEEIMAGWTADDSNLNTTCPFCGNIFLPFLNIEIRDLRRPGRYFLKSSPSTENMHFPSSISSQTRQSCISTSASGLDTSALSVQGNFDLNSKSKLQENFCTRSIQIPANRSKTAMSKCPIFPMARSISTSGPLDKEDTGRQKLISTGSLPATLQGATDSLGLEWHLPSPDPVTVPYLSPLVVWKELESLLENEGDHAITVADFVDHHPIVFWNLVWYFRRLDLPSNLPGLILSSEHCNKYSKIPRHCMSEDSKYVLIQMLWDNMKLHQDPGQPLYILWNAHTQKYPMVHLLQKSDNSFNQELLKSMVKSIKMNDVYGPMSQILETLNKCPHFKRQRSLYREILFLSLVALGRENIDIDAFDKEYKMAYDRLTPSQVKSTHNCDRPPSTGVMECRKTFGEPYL
Chain of UniProt P57737 (P57737 whole entry, looked up): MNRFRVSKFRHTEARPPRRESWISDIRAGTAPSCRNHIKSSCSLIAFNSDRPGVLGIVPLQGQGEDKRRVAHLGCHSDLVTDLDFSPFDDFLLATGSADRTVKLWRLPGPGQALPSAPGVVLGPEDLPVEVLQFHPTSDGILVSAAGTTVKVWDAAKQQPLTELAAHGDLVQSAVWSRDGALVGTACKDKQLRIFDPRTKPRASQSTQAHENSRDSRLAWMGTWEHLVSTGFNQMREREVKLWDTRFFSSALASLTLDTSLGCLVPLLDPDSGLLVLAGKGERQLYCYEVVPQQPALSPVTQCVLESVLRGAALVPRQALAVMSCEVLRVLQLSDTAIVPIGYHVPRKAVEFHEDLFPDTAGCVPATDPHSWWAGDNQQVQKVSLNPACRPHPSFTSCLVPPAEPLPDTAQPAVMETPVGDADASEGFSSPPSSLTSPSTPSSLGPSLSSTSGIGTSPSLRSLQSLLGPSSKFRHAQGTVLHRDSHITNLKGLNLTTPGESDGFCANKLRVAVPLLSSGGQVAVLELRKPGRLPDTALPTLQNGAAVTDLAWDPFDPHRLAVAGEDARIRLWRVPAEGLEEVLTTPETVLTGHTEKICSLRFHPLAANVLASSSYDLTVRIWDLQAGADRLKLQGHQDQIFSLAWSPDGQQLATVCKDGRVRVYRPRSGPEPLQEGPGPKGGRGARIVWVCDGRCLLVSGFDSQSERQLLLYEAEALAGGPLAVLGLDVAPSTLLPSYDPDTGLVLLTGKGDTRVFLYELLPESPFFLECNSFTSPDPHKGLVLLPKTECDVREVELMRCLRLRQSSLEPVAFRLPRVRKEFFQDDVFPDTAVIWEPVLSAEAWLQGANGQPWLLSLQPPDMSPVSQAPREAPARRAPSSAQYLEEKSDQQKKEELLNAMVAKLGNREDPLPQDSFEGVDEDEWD

Question: COTL1 (UniProt Q14019) was tested. Which log2 fold change did it give?
Answer: -0.011

Question: With DHCR7 (UniProt Q9UBM7) as the target, how does the log2 fold change read?
Answer: 0.047

Question: How did the log2 fold change turn out when DIAPH3 (UniProt Q9NSV4) was run?
Answer: 0.019

Question: Which log2 fold change does the source give for DMAC2L (UniProt Q99766) here?
Answer: 0.111

Question: For COQ8A (UniProt Q8NI60), which log2 fold change is on record?
Answer: 0.004

Question: CLIP1 isoform 1 (UniProt P30622) was tested. Which log2 fold change did it give?
Answer: -0.002

Question: With CORO7 isoform 3 (UniProt P57737) as the target, how does the log2 fold change read?
Answer: -0.013

Question: With CLASP2 isoform 3 (UniProt O75122) as the target, how does the log2 fold change read?
Answer: 0.032

Question: How did the log2 fold change turn out when COG5 isoform 2 (UniProt Q9UP83) was run?
Answer: -0.12

Question: How did the log2 fold change turn out when DOCK7 (UniProt Q96N67) was run?
Answer: -0.062

Question: For CLUH (UniProt O75153), which log2 fold change is on record?
Answer: 0.004

Question: With CRABP2 (UniProt P29373) as the target, how does the log2 fold change read?
Answer: -0.02

Question: With CUEDC2 (UniProt Q9H467) as the target, how does the log2 fold change read?
Answer: 0.016

Question: CNOT6L (UniProt Q96LI5) was tested. Which log2 fold change did it give?
Answer: 0.003

Question: Which log2 fold change does the source give for COG4 (UniProt Q9H9E3) here?
Answer: 0.055

Question: Which log2 fold change does the source give for CLPTM1L (UniProt Q96KA5) here?
Answer: -0.069

Question: For DPH5 isoform 5 (UniProt Q9H2P9), which log2 fold change is on record?
Answer: 0.377 (active)

Question: How did the log2 fold change turn out when CXXC1 isoform 2 (UniProt Q9P0U4) was run?
Answer: 0.082

Question: For COG6 (UniProt Q9Y2V7), which log2 fold change is on record?
Answer: -0.06

Question: For DENND4A isoform 2 (UniProt Q7Z401), which log2 fold change is on record?
Answer: 0.008

Question: For CMBL (UniProt Q96DG6), which log2 fold change is on record?
Answer: 0.149

Question: With DNM2 isoform 4 (UniProt P50570) as the target, how does the log2 fold change read?
Answer: -0.181

Question: Which log2 fold change does the source give for DMXL1 (UniProt Q9Y485) here?
Answer: 0.034

Question: For DNM2 (UniProt P50570), which log2 fold change is on record?
Answer: 0.009

Question: With COG3 (UniProt Q96JB2) as the target, how does the log2 fold change read?
Answer: -0.083

Question: Which log2 fold change does the source give for DPM1 (UniProt O60762) here?
Answer: -0.057

Question: For CSPP1 (UniProt Q1MSJ5), which log2 fold change is on record?
Answer: 0.011

Question: CNIH4 (UniProt Q9P003) was tested. Which log2 fold change did it give?
Answer: -0.136

Question: For CSTF2 (UniProt P33240), which log2 fold change is on record?
Answer: 0.052

Question: How did the log2 fold change turn out when CXorf38 (UniProt Q8TB03) was run?
Answer: 0.009

Question: How did the log2 fold change turn out when DHRS11 (UniProt Q6UWP2) was run?
Answer: 0

Question: With CHEK1 (UniProt O14757) as the target, how does the log2 fold change read?
Answer: -0.042

Question: How did the log2 fold change turn out when COG2 (UniProt Q14746) was run?
Answer: 0.009

Question: How did the log2 fold change turn out when CLIC2 (UniProt O15247) was run?
Answer: -0.005
